Assay results taken from PubChem BioAssay AID588591 (National Center for Advancing Translational Sciences (NCATS), 2011).
Hit rate of the full screen: of about 390,000 compounds, about 4,700 (1.2%) were called active. Where a call stands in place of a potency, no number is given. Another 4% or so got no clear call; they are omitted. Calls follow the shape of the dose curve; as a rule, active = well fitted inhibition curve with a large enough effect; inconclusive = small, poorly fitted or top-dose-only effect, or another doubt; inactive = no such curve, though single readings can be large or run the other way. Many of the other results were omitted from the sample, so actives are more common in it than they were.

molecular target: DNA polymerase eta (Homo sapiens) (UniProt Q9Y253); experiment: qHTS for Inhibitors of Polymerase Eta; details: recombinant Pol eta, fluorescent DNA replication assay; series mostly up to 114 µM
Sequence (Q9Y253 whole entry, looked up): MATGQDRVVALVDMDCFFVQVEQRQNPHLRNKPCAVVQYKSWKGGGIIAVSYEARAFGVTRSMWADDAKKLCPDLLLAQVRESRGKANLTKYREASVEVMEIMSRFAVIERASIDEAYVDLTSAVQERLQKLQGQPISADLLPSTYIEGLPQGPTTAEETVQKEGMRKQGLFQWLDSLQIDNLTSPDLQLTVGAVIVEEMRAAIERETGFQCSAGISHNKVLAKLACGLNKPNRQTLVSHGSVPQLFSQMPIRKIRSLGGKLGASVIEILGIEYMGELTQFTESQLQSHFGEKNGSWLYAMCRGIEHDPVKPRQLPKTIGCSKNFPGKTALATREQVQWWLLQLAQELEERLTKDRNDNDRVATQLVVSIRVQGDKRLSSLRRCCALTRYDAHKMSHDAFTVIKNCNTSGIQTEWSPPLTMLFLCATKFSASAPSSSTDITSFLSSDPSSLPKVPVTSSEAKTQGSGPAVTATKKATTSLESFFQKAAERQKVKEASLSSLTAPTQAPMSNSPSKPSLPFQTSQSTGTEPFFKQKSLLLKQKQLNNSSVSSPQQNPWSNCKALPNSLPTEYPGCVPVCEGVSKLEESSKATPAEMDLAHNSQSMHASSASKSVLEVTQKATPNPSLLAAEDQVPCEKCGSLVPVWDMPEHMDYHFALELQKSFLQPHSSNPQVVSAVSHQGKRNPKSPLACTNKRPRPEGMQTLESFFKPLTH
Description: The Y-family of DNA polymerases, such as Pol eta, are specifically involved in DNA repair. Pol eta copies undamaged DNA with a lower fidelity than other DNA-directed polymerases. However, it accurately replicates UV-damaged DNA; when thymine dimers are present, this polymerase inserts the complementary nucleotides in the newly synthesized DNA, thereby bypassing the lesion and suppressing the mutagenic effect of UV-induced DNA damage. […] Thus, while pol eta's (and most likely iota's) normal function is to protect humans against the deleterious consequences of DNA damage, under certain conditions they can have deleterious effects on human health. As a consequence, we propose to utilize a high throughput replication assay to identify small molecule inhibitors of pol eta. In a collaboration between the National Institute of Child Health & Human Development (NICHD) and NIH Chemical Genomics Center, a high-throughput, fluorescent screen was developed to screen the NIH Molecular Libraries Small Molecule Repository (MLSMR). This screen is used to identify inhibitors of pol eta. NIH Chemical Genomics Center [NCGC] NIH Molecular Libraries Probe Centers Network [MLPCN] MLPCN Grant: MH090825 Assay Submitter (PI): Roger Woodgate, NICHD)
Three microliters of reagents (buffer in column 3 and 4 as negative control and 10 nM Pol eta in columns 1, 2, and 5-48) were dispensed into a 1,536-well black solid-bottomed plate. Compounds (23 nL) were transferred via Kalypsys pin tool equipped with 1536-pin array. The plates were then incubated for 15 min at room temperature, and 1 µL substrate (50 nM final concentration) was added to start the reaction and kinetically read twice at 0 min and 10 min on the Viewlux reader
Potency is read from the fitted curve at half-maximal effect.

Row | Structure (SMILES) | Potency
1 | CCOC(=O)c1ncn2c1[C@@H]1CCCN1C(=O)c1cc(OC)ccc1-2 | inactive
2 | CCOC(=O)C1SC2(C(F)(F)C(F)F)CC1(O)c1c(c(OC)c3occc3c1OC)O2 (stereo not given) | inactive
3 | O=C1NC(=O)N(c2ccc(F)cc2)C(=O)/C1=C/c1ccc2c(c1)CCCN2Cc1ccccc1 | 20 µM (active)
4 | CC1=C(C(=O)Nc2ccccc2)SCCO1 | inactive
5 | CC(C)c1ccc(OCC(=O)N2CCN(C)CC2)c(Br)c1 | inactive
6 | CC(=NC1CCN(Cc2ccccc2)CC1)c1c(O)n(C)c(=O)n(C)c1=O | inactive
7 | CN1CCc2nc(SC(C(=O)O)c3ccccc3)c(C#N)c(-c3cccs3)c2C1 (stereo not given) | 31.6 µM (active)
8 | CN(c1ccccc1)c1ccc([N+](=O)[O-])c2nonc12 | inactive
9 | COc1ccc(C(=O)CC2C(=O)N(C)C(=O)N(C)C2=O)cc1 | inactive
10 | CCC1(CC(C)c2ccccc2)C(=O)NC(=O)NC1=O (stereo not given) | inactive
11 | Cc1cc(C(=O)OCC(=O)Nc2c(F)cccc2F)c(C)n1C1CC1 | inactive
12 | O=C(O)C1C2CCC(O2)C1C(=O)O (stereo not given) | inactive
13 | O=C1NC(=O)N(Cc2ccco2)C(=O)/C1=C\c1cccn1CCOc1ccccc1 | 79.4 µM (active)
14 | Cc1cccc(N2C(=O)NC(=O)/C(=C\c3cnn(-c4ccccc4)c3)C2=O)c1 | 20 µM (active)
15 | Cn1cc(C(=O)OCC(=O)N2CCCC2)c2ccccc21 | inactive
16 | C[C@@H]1CC[C@@]2(OC1)O[C@H]1C[C@H]3[C@@H]4CC=C5C[C@@H](O)[C@H](O)C[C@]5(C)C4CC[C@]3(C)[C@H]1[C@@H]2C (stereo not given in full) | 89.1 µM (active)
17 | CCN1CCN(c2nc3c(c(=O)[nH]2)CCC3)CC1 | inactive
18 | CCN1C(=O)NC(=O)C2(CCCC2)C1=O | inactive
19 | COc1cccc(CN2CCCC(C(=O)c3ccccc3SC)C2)c1O (stereo not given) | inactive
20 | O=C1NC(=O)N(CCc2ccc(F)cc2)C(=O)/C1=C/C=C/c1ccccc1 | 50.1 µM (active)
21 | C[C@H]1CN([C@@H](C)CO)C(=O)CCCn2nncc2CO[C@H]1CN(C)C(=O)Oc1ccccc1 | inactive
22 | CN(C)S(=O)(=O)c1cc(C(=O)N2CCC(C(=O)O)(c3ccccc3)CC2)ccc1Cl | inactive
23 | CCN(N=Nc1nonc1OC)c1nonc1OC | inactive
24 | COc1ccc(C2C=C(C)Oc3c2c(=O)oc2ccccc32)cc1OC (stereo not given) | inactive
25 | Cc1cc(/C=C2/C(=O)NC(=O)N(Cc3ccco3)C2=O)c(C)n1-c1ccc(C(=O)O)cc1 | 17.8 µM (active)

Row | Structure (SMILES) | Potency
26 | CC1CCCN1CCC(C(N)=O)(c1ccccc1)c1ccccc1 (stereo not given) | inactive
27 | c1cc2c(cc1C1OCC3C(c4ccc5c(c4)OCO5)OCC13)OCO2 (stereo not given) | inactive
28 | Cn1c(O)c(C=NCCN2CCNCC2)c(=O)n(C)c1=O | inactive
29 | COc1ccc(N2C(=O)/C(=C/c3ccco3)C(=O)NC2=S)cc1 | 1.12 µM (active)
30 | COc1cccc(OC)c1C(=O)NC(=S)N1C[C@H]2C[C@H](C1)c1cccc(=O)n1C2 | inactive
31 | Cc1cccc(NC(=O)OC2CN3CCC2CC3)c1 (stereo not given) | inactive
32 | COC(=O)C(O)(c1ccc(NC(=O)c2ccco2)c(OC)c1)C(F)(F)F (stereo not given) | inactive
33 | CCc1ccc(OCC(=O)N2CCN(CC(=O)Nc3ccccc3Cl)CC2)cc1 | inactive
34 | CN(C)c1ccc(/C=C2\CC3C4CC=C5CC(O)CCC5(C)C4CCC3(C)C2=O)cc1 (stereo not given) | inactive
35 | Fc1cccc(F)c1CN1CCN(Cc2c(F)cccc2F)CC1 | inactive
36 | Cn1c(O)c(C=Nc2ccc3c(c2)CCC3)c(=O)n(C)c1=O | inactive
37 | CN1C2C=C(N(C(=O)c3ccc(Cl)cc3)c3ccccc3)CC1CC2 (stereo not given) | inactive
38 | Cc1c(Oc2cc(NN3CCCCC3)c([N+](=O)[O-])cc2[N+](=O)[O-])cccc1[N+](=O)[O-] | inactive
39 | CCN(CC)C(=O)c1ccc(NC(=O)c2sccc2-c2ccccc2)cc1 | inactive
40 | O=C(CCCn1c(=O)[nH]c2cc(Cl)ccc2c1=O)N1CCC2(CC1)OCCO2 | inactive
41 | CC[N+](CC)(CC)CCCCCCCCCC[N+](CC)(CC)CC | inactive
42 | C=CCN(CC=C)C(=O)Nc1ccc(OCC)cc1 | inactive
43 | CN1CCN(/N=C/c2c[nH]c3ccccc23)CC1 | inactive
44 | COC(=O)C1=C(c2ccc(OCc3ccccc3)cc2)C[C@@H]2CC[C@H]1N2C(=O)NCc1ccc(Cl)cc1 | inactive
45 | O=C1NC(=O)N(c2ccccc2)C(=O)/C1=C/c1ccc([N+](=O)[O-])s1 | 10 µM (active)
46 | Cc1cccc(OP(=O)(Oc2cccc(C)c2)OC(c2ccccc2)C(F)(F)F)c1 (stereo not given) | inactive
47 | CC(=O)c1c(O)n(C2CCCCCC2)c(=O)[nH]c1=O | inactive
48 | COC(=O)C1=C(c2cc3ccccc3s2)C[C@@H]2CC[C@H]1N2C(=O)NC(C)C | inactive
49 | COC(=O)N(c1ccc(OC)cc1)P1(=S)OCCC(C)O1 (stereo not given) | inactive
50 | O=C1NC(=O)C(C/C=C/c2ccccc2)C(=O)N1 | inactive

Row | Structure (SMILES) | Potency
51 | Cc1ccc(P(=S)(c2ccc(C)o2)N2CCOCC2)o1 | inactive
52 | Cc1ccnc(-n2c(C)cc(/C=C3\C(=O)NC(=S)N(C)C3=O)c2C)c1 | inactive
53 | C[C@@H]1C[C@@H]2O[C@H]2/C=C\C=C\C(=O)Cc2c(Cl)c(O)cc(O)c2C(=O)O1 | 10 µM (active)
54 | CC1=C(C(=O)Nc2ccccc2)S(=O)(=O)CCO1 | inactive
55 | c1ccc2c(c1)[I+]c1ccccc1-2 | inactive
56 | Cc1c(C(=O)O)cccc1-n1c(C)cc(/C=C2\C(=O)NC(=O)N(c3ccc4c(c3)OCO4)C2=O)c1C | 5.01 µM (active)
57 | C=CC12CN(C)[C@@H]3C4CO[C@H](C[C@H]41)[C@]1(C(=O)Nc4ccccc41)[C@@H]32 (stereo not given in full) | inactive
58 | COC(=O)C1=C(c2c(C)noc2C)C[C@@H]2CC[C@H]1N2C(=O)NCc1ccc2c(c1)OCO2 | inactive
59 | CCCCN1C2CCC1CC(OC(c1ccc(F)cc1)c1ccc(F)cc1)C2 (stereo not given) | inactive
60 | CCOc1ccc(-c2cc(C)n3nc(C(=O)Nc4ccc(C)c(C)c4)cc3n2)cc1 | 70.8 µM (active)
61 | CC(=O)NBr | inactive
62 | O=C(Nc1ccc(Cl)cc1C(=O)c1ccccc1)c1cc(Cl)cc(Cl)c1 | inactive
63 | O=C1NC(=O)N(Cc2ccco2)C(=O)/C1=C\c1ccc(-c2ccc(F)cc2)o1 | 25.1 µM (active)
64 | Cc1ccc(-n2c(/C=C/c3cccc(C(F)(F)F)c3)nc3ccccc3c2=O)cc1 | inactive
65 | Cc1ccc(CN2CCCC(C(=O)c3ccc4c(c3)OCO4)C2)cc1C (stereo not given) | inactive
66 | CCOC(=O)C1=C(C)OC(N)=C(C(=O)OC)C12C(=O)Nc1ccc(Br)cc12 (stereo not given) | inactive
67 | CCOC(=O)C(O)(c1ccc(N)c(OC)c1)C(F)(F)F (stereo not given) | inactive
68 | Cc1cc2ccccn2c1C(C[N+](=O)[O-])c1c(F)cccc1Cl (stereo not given) | inactive
69 | Nc1ccc([N+](=O)[O-])cc1 | inactive
70 | COc1ccc(-n2c(O)c(C(C)=Nc3ccc4c(c3)CCC4)c(=O)[nH]c2=O)cc1 | inactive
71 | CN(C)/C=C(\C=[N+](C)C)c1[nH]ncc1[N+](=O)[O-] | inactive
72 | CC(=O)N1CN2CN(C(C)=O)CC(C(=O)c3ccc(Br)cc3)(C2)C1 | inactive
73 | c1ccc2sc(N3CCNCC3)nc2c1 | inactive
74 | COc1cccc(N2C(=O)NC(=O)/C(=C\c3ccc([N+](=O)[O-])s3)C2=O)c1 | 17.8 µM (active)
75 | Cc1ccc(-n2c(C)cc(/C=C3\C(=O)NC(=O)N(C)C3=O)c2C)cc1C | 11.2 µM (active)
